Laboratory results as given in PubChem BioAssay AID493034 (The Scripps Research Institute Molecular Screening Center, 2011).
The campaign covered roughly 2,400 compounds. About 2,200 (92%) were called active.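 Rule for the calls: active = mean inhibition over triplicate runs exceeds the cutoff derived for the earlier primary screen (cut at about 25% in these data); inactive = the rest.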 So high a share suggests a set chosen from earlier hits. The list shows a part of the results.

The compounds below were run against Platelet-activating factor acetylhydrolase IB subunit alpha2 (Homo sapiens) (UniProt P68402) (assay: inhibition of human PAFAH1B2 catalytic subunit – biochemical, fluorescence polarization, FP-rhodamine probe, triplicate, confirmation (AID 493034;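 note: 0% = enzyme with DMSO and 100% = wells lacking PAFAH1B2 protein; inhibitors lower polarization by leaving the probe unbound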)). Details: recombinant PAFAH1B2, FP-rhodamine probe fluorescence polarization; at 3.39 µM; stronger effect = higher value.
Sequence of Platelet-activating factor acetylhydrolase IB subunit alpha2 (Homo sapiens) (P68402 whole entry, looked up): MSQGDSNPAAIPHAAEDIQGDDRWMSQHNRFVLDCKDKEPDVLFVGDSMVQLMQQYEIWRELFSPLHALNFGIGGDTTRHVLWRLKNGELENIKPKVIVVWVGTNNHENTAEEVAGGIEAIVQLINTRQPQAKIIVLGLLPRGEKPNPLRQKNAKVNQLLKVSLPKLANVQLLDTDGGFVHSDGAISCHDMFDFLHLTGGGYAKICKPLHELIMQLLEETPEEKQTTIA

inhibition, active:
CC1CC(C)CN(C(=O)Cc2c(C(=O)O)[nH]c3ccc(Cl)cc23)C1 (stereo unspecified) 73.8%
Cc1nc(SCCC(=O)O)c2cc(-c3ccccc3)sc2n1 33.6%
O=C(O)CN1C(=O)C2C3CC(C2C1=O)C1C(c2ccccc2)c2sc(=O)[nH]c2SC31 (stereo unspecified) 59.3%
O=C(O)CCCN1C(=O)C2C3CC(C2C1=O)C1C(c2ccccc2)c2sc(=O)[nH]c2SC31 (stereo unspecified) 74%
NC(=NCCc1ccc(Cl)cc1)NS(=O)(=O)c1ccccc1 49.9%
CCC(Sc1nc(-c2cccc(OC)c2)c(C#N)c(=O)[nH]1)C(=O)Nc1nnc(C(C)C)s1 (stereo unspecified) 34.6%
O=C(O)CC/C(=C\c1ccc(N2CCCC2)c([N+](=O)[O-])c1)c1nc2ccccc2s1 84.2%
CCCC(=O)Nc1sc(-c2ccccc2)c(-c2ccccc2)c1C(=O)O 43.5%
O=C(/C=C/c1ccc(F)cc1)NC(=S)NNC(=O)[C@H]1C[C@@H]1c1ccccc1 47.2%
O=C(COC(=O)C12CC3CC(CC(Br)(C3)C1)C2)Nc1c(F)cccc1F 35.8%
Cc1ccc(S(=O)(=O)N2[C@@H](c3ccc(Cl)cc3)C(C(=O)O)=CC[C@H]2c2ccc(C(C)C)cc2)cc1 95.9%
O=[N+]([O-])c1ccc(O)c(/C=N/Nc2nc3ccccc3[nH]2)c1 28.4%
O=C(O)C1=CC[C@@H](c2ccc(Cl)cc2)N(S(=O)(=O)c2ccc(Cl)cc2)[C@H]1c1ccc(Br)cc1 86.3%
CC(/C=C1\SC(=S)N(NS(=O)(=O)c2ccccc2)C1=O)=C\c1ccccc1 39.6%
O=C(O)c1[nH]c2ccccc2c1C(c1cc(Cl)cc([N+](=O)[O-])c1O)c1c(C(=O)O)[nH]c2ccccc12 43.8%
S=C(NCCc1ccc(Cl)cc1)NC1CC1 40.9%
O=C(COC(=O)C12CC3CC(CC(Br)(C3)C1)C2)Nc1cccnc1Cl 36.7%
O=C(O)c1ccc(N=Nc2c(O)[nH]c3ccc(Br)cc23)cc1 25.6%
O=c1[nH]c2ccc(S(=O)(=O)Nc3ccc(Cl)cc3)cc2o1 41.7%
Oc1[nH]c2ccc(Br)cc2c1N=Nc1nn[nH]n1 69.4%
N#Cc1c(N)[nH]c2ccc(Sc3ccccc3)cc12 33.8%
Nc1scc(-c2ccncc2)c1Cl 91.5%
Cc1ccc(S(=O)(=O)n2ccc3c(OCCOCCSCC(NC(=O)OC(C)(C)C)C(=O)O)cccc32)cc1 (stereo unspecified) 85.8%
CCCCOc1ccc(CNC(=O)NS(=O)(=O)c2ccc(OCC(C)C)cc2)cc1 57.7%
O=C(c1cc([N+](=O)[O-])ccc1N1CCN(S(=O)(=O)c2ccc(Cl)c(Cl)c2)CC1)N1CCOCC1 27.3%
Cc1ccc(-c2csc(N)n2)cc1 63.1%
COc1cc(/C=N/NC(=O)c2cc(C34CC5CC(CC(C5)C3)C4)[nH]n2)ccc1O 24.7%
Cc1ccc(S(=O)(=O)N2[C@@H](c3ccc(Cl)cc3)C(C(=O)O)=CC[C@H]2c2ccc(Cl)c(Cl)c2)cc1 85.8%
O=C(COc1ccc(Cl)cc1)NC1=NN(c2ccccc2)C(=O)C1 67.5%
CC(Oc1ccc2c(-c3ccccc3)cc(=O)oc2c1)C(=O)N[C@H](Cc1c[nH]c2ccccc12)C(=O)O (stereo partly specified) 64.3%
Cc1ccc(S(=O)(=O)N2[C@@H](c3ccc(Br)cc3)C(C(=O)O)=CC[C@H]2c2ccc(C(C)C)cc2)cc1 93.5%
CCN(CC(=O)Nc1ccc(NC(C)=O)cc1)Cc1c(O)ccc2cc(Br)ccc12 59.1%
O=C1OC[C@@H]2CCCN2C(=O)[C@H](CC(=O)N(CCO)Cc2ccccc2)C/C=C\C[C@H]1Cc1ccc(F)cc1 33.2%
O=C(CCc1ccccc1)c1c(O)cc(O)cc1O 26.6%
O=C(CNC(=O)OCc1ccccc1)Oc1cc2oc(=O)cc(-c3ccccc3)c2cc1Cl 50.6%
COc1ccc(S(=O)(=O)Nc2ccc3c(c2)CC(=O)N([C@@H](C)CO)C[C@@H](C)[C@@H](CN(C)Cc2ccccc2)O3)cc1 26.1%
Cc1ccc(SCc2[nH]nc3c2C2(CCSCC2)C(C#N)=C(N)O3)cc1 32.9%
COc1ccc(N2CCN(C(=O)CCNC(=O)c3ccc(C(C)(C)C)cc3)CC2)cc1 62.3%
O=C(C[C@H]1C/C=C\C[C@@H](Cc2ccc(F)cc2)C(=O)OC[C@H]2CCCN2C1=O)N[C@@H](CO)Cc1ccccc1 35.2%
O=C(O)c1ccccc1C(=O)NCCc1c(C(=O)O)[nH]c2ccc(Cl)cc12 26%
N#CC(=C1C=CC(=NO)C(Cl)=C1)c1ccc(Cl)cc1 29.9%
Cc1ccc(S(=O)(=O)Oc2ccc(/C=C3/C(=N)N4C(=NC3=O)SN=C4S(C)(=O)=O)cc2)cc1 50%
CC(C)(C)[C@H]1COC(=O)[C@@H](Cc2ccc(F)cc2)CC/C=C/C[C@@H](CC(=O)N[C@H](CO)Cc2ccccc2)C(=O)N1 26.6%
CCN1C(=O)N/C(=C/c2cc(C)n(Cc3ccccc3)c2C)C1=O 77.5%
O=C(CCCN1C(=O)/C(=C\c2ccccc2)SC1=S)Nc1ccc(O)cc1C(=O)O 61.7%
O=C1NC[C@H](c2ccccc2)OC(=O)[C@H](Cc2ccc(F)cc2)C/C=C\C[C@H]1CC(=O)N(CCO)Cc1ccccc1 49.6%
Cc1ccc(S(=O)(=O)N2CCN(C(=S)NCCc3ccccc3)CC2)cc1 34.8%

inhibition, inactive:
N=c1c[n+](-c2ccc(Cl)cc2)[n-]o1 18.1%
Nc1nn(S(=O)(=O)c2ccccc2)cc1-c1ccc([N+](=O)[O-])cc1 24%
O=C(O)COc1ccccc1-c1nc(-c2ccccc2)c(-c2ccccc2)[nH]1 24%
Cc1ccccc1C(=O)N1CCN(c2ccc(NC(=O)CSc3ccc(Cl)cc3)cc2)CC1 23.5%
Cc1cc(-c2ccccc2)c2ccc(NC(=O)C(C)(C)C)nc2n1 23.8%
Cc1cc(C(C)(C)C)cc(S(=O)(=O)Nc2cccc(C(=O)O)c2)c1C 23.3%
O=C(CNS(=O)(=O)c1ccccc1)NCC(=O)OCc1ccc(Br)cc1 23.9%
O=C(O/N=C1/CCCc2occc21)c1ccc(Cl)cc1Cl 19.3%
CC(NC(=O)CN(C)S(=O)(=O)c1cccc2nsnc12)c1ccccc1 (stereo unspecified) 22.2%
CCC(=O)Nc1cc(C)c(NC(=O)C23CC4CC(CC(C4)C2)C3)cn1 22.1%
CNC(=O)c1cc(C(=O)c2ccc(Cl)cc2)c(Br)[nH]1 14%
CC1(COS(N)(=O)=O)CCCCC1 16.8%
C[C@H]1CCC[C@]2(C)C[C@H]3OC(=O)C(CN4CCCCCC4)[C@H]3C=C12 (stereo partly specified) 17.8%
Cc1ccc(S(=O)(=O)/N=C2\SC(CC(=O)Nc3ccc(F)cc3)C(=O)N2c2ccccc2)cc1 (stereo unspecified) 23.5%
CCOC(=O)c1ccccc1NC(=O)CSc1nnc(C)c(=O)[nH]1 22.2%
CCC(C)CCCCCCCCCCC(=O)O (stereo unspecified) 16.6%
CC(=O)N1CCOc2ccc(S(=O)(=O)NCc3ccc(C)cc3)cc21 23.4%
Cc1ccc(CN2[C@@H](CC3CCCCC3)COCCS2(=O)=O)cc1 23.1%
CC(C)(C)Cc1nnc(NS(=O)(=O)c2ccc(F)cc2)s1 20.3%
O=C(NCCc1ccc(Cl)cc1)c1ccc(=O)[nH]c1 19.5%
CC(C)(C)c1ccc(C2=CC(c3ccccc3F)n3ncnc3N2)cc1 (stereo unspecified) 15.1%
Cc1ccc(NC(=O)O/N=C/c2ccc(Br)cc2)cc1 15.5%
Nc1n[nH]c2c1C1(CCCCC1)Cc1ccccc1-2 22%
O=C(NCc1cccnc1)C(=O)Nc1nc(C23CC4CC(CC(C4)C2)C3)cs1 23.7%
O=C(O)c1ccc(NS(=O)(=O)c2ccc(Cl)c(Cl)c2)cc1O 20.1%
Cc1ccc(S(=O)(=O)Nc2ccc(S(=O)(=O)NCC3CCCO3)cc2)cc1 (stereo unspecified) 23.3%
S=c1[nH]nc(CSCCOc2ccc(Cl)cc2Cl)o1 23.3%
O=C(CN1CCN(S(=O)(=O)c2ccc(Br)s2)CC1)NC1CCCCC1 22.8%
CC(OC(=O)C1=COCCO1)C(=O)Nc1ncc(Cl)cc1Cl (stereo unspecified) 3.49%
O=C1N[C@@H](Cc2c[nH]c3ccccc23)COC(=O)[C@@H](Cc2ccc(F)cc2)CC/C=C/C[C@@H]1CC(=O)N(CCO)Cc1ccccc1 21.5%
CCN(CC)CCN(C(=O)c1ccc(S(=O)(=O)N(CC)c2ccccc2)cc1)c1nc2c(OC)ccc(OC)c2s1 16.4%
CCCCc1cc(=O)oc2cc(C)cc(OCC(=O)NC(Cc3ccc(Cl)cc3)C(=O)O)c12 (stereo unspecified) 22.2%
O=C(Nc1nc2ccc(S(=O)(=O)N3CCCCC3)cc2s1)c1ccncc1 20.7%
O=C(COC(=O)C12CC3CC(CC(C3)C1)C2)NNC(=O)c1ccccc1 21.4%
Cc1cc(C)cc(NC(=O)Nc2ccc(-n3ccc(C(F)(F)F)n3)cc2)c1 0.5%
COc1ccccc1CNC(=O)COC(=O)c1ccc(C(=O)c2ccccc2)cc1 3.07%
O=C(O)CCc1ccc(S(=O)(=O)Nc2cc(C(F)(F)F)ccc2N2CCCC2)cc1 13.5%
NC(=O)c1c(NC(=O)CN2CCN(S(=O)(=O)c3ccccc3)CC2)sc2c1CCC2 1.51%
O=c1[nH]c(NCCO)nc2c1C1(CCCC1)Cc1ccccc1-2 22.6%
CCC[C@@H]1CCCO[C@@](C(=O)NCc2ccccn2)(C(F)(F)F)C1 20%
CC(C)CNC(=O)c1cccc(NC(=O)CSc2ccc(Cl)cc2)c1 22.5%
Cc1noc(C)c1COc1ccccc1C(=O)NC(C)c1ccc(Cl)cc1 (stereo unspecified) 15.7%
Clc1ccc(OCCSCc2nc3ccccc3[nH]2)cc1 22.6%
COc1cc(C(=O)O[C@H]2CC(C)=CC[C@@]3(C)CC[C@@](O)(C(C)C)[C@H]23)ccc1O 23.9%
